Source: PubChem
In the library only some 4.3% were active in any assay of this set; here they are far more common.
ADAM17 inh – ADAM17 inhibition, QFRET primary screen. P78536. recombinant ADAM17, EDANS/DABCYL FRET peptide cleavage. inhibition, % at 6.95 µM. 370,000 compounds, 0.83% hits;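 active = inhibition above the mean of compounds lying between control limits plus 3 SD, set per campaign, cut at about 8.5% in these data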;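 also: 0% = DMSO-only wells as the low control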
NR3A LBD binder – modulates the human NR3A ligand-binding domain. Tm shift relative to glycine control, % at 25 µM. AID 1259313. NR3A LBD differential scanning fluorimetry, Tm shift; 0% = protein alone, 100% = glycine-bound protein. 340,000 compounds, 2.5% hits;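 active = melting temperature shift of at least 10% of the positive control shift, at one fixed dose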
ADAM10 inh – inhibits human ADAM10; inhibition, % at 7 µM; O14672; 370,000 compounds, 0.62% hits; recombinant ADAM10, EDANS/DABCYL FRET peptide cleavage, 3 h;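 active = inhibition above a per-campaign cutoff equal to the mean of compounds falling between control-based bounds plus 3 SD, cut at about 20% in these data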;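 also: 0% = DMSO wells while the 100% control is not disclosed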
HGIII-sPLA2 inh – Inhibits HGIII-sPLA2 liposome hydrolysis, primary screen | Q9NZ20 | QFRET BODIPY PC-A2 liposome hydrolysis, fluorescence | inhibition, % at 12.2 µM | 370,000 compounds, 0.56% hits;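 active = inhibition above mean plus 3 SD of compounds lying within the high and low control bounds, cut at about 19% in these data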;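 also: 0% = median of test compound wells and 100% = no enzyme DMSO wells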
Target sequence (Q9NZ20 whole entry, looked up): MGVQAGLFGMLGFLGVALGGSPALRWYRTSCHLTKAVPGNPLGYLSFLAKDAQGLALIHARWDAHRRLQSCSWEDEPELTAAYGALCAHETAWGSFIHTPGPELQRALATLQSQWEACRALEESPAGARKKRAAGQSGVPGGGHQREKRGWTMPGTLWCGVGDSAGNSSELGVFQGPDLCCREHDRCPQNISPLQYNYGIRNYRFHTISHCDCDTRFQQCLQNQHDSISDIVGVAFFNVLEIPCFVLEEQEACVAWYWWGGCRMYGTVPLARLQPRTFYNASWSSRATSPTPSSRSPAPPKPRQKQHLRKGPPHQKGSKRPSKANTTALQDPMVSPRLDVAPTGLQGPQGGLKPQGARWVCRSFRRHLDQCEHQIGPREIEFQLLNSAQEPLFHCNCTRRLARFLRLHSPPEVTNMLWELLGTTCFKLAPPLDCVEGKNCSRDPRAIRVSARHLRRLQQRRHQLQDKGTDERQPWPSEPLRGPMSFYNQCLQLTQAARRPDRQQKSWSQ
FAS-TE inh – FAS thioesterase (human) inhibition; P49327; recombinant FAS-TE, OMFH fluorogenic substrate, fluorescence endpoint; inhibition, % at 15 µM; 360,000 compounds, 0.67% hits;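 active = compounds whose normalised, plate-corrected inhibition of enzyme fluorescence in the single-dose primary screen is 50% or more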;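 also: 0% = DMSO with enzyme and 100% = substrate without enzyme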
FAS-TE conf – confirmation of human fatty acid synthase thioesterase inhibitors. shares compounds with FAS-TE inh. inhibition, % at 15 µM. 2,300 compounds, 45% hits. recombinant FAS-TE, OMFH fluorogenic substrate, fluorescence;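 active = compounds inhibiting the enzyme by at least 50% at 15 µM in any one of the replicates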;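 also: 0% = enzyme with DMSO only and 100% = wells lacking enzyme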
An asterisk follows results filed as active; i = inactive; x = not tested or not shown.

SMILES	ADAM17 inh	NR3A LBD binder	ADAM10 inh	HGIII-sPLA2 inh	FAS-TE inh	FAS-TE conf
COc1ccc(-c2cc(C(=O)N(C)CC(=O)Nc3cccc(F)c3)c3ccccc3n2)cc1	-167	10	i	-8	19	x
Cc1cccc(C)c1N1CCN(C(c2ccnc3ccccc23)c2nnnn2-c2ccc3c(c2)OCCO3)CC1 (configuration not stated)	-2	x	-13	-5	79*	2
CCOC(=O)c1cccc(NC(=O)CN(C)S(=O)(=O)c2ccc(C)c(C)c2)c1	3	x	-3	-11	x	x
CC1C(=O)N(c2ccc(S(=O)(=O)N(C)C)cc2)C1(/C=C/c1ccccc1)C(=O)NC1CCCC1 (configuration not stated)	3	28*	2	-4	61*	33
O=C1CCC[C@H]2CC3(CC[C@]24CCCN14)OCCO3	-5	x	-4	1	x	x
CCOC(=O)c1c(NC(=O)c2ccc(N3C(=O)[C@@H]4[C@H](C3=O)[C@H]3C=C[C@@H]4C3)cc2)sc2c1CC(C)CC2 (some centres not stated)	-1	-2	-2	0	51*	10
CN(C)c1ccc(P(=O)(Nc2cccc(C(F)(F)F)c2)N2CCOCC2)c(NC(=O)c2cccs2)c1 (configuration not stated)	-3	-4	6	0	53*	23
COc1ccc2cc3cc(C(=O)N4CC(C)CC(C)C4)oc3nc2c1 (configuration not stated)	x	0	x	x	69*	75*
COc1cc(C(=O)Nc2cccc(-c3nc4ccccc4o3)c2C)cc(OC)c1OC	9	2	0	16	-5	x
COC(=O)c1cc(NC(=S)NCc2ccc(Cl)cc2)cc(C(=O)OC)c1	7	25*	2	-30	51*	36
CN(C)Cc1c(C(=O)N/N=C/C=C/c2ccccc2)nnn1-c1nonc1N	1	0	12	-4	-4	x
Cc1ccc(CN2CCCCC(NC(=O)c3ccc(F)c(F)c3)C2=O)cc1 (configuration not stated)	-3	x	0	4	x	x
CCOC(=O)[C@@]12CN(C(=O)OC(C)(C)C)CC=C1N(Cc1ccc(OC)cc1)C(=O)[C@H]2CC(=O)NCc1ccc(C)o1	2	x	7	-10	x	x
CCCCCCCCN1C(=O)N2Cc3cc(OC)ccc3C2CS1(=O)=O (configuration not stated)	0	x	0	4	x	x
COc1ccc(C#CCN(Cc2ccc(OC)cc2OC)C(N)=NC(=O)CCc2ccccc2)cc1	4	x	12	-13	x	x
COc1cc2ncc(S(=O)(=O)c3ccccc3)c(N3CCCC(C)C3)c2cc1OC (configuration not stated)	2	15*	4	3	78*	71*
CCCCOCCCNC(=O)C[C@H]1C[C@@]2(C(=O)OC)C(=C[C@H](C(C)C)O[C@@H]2C2CC2)N(CCc2ccc(OC)c(OC)c2)C1=O	-2	x	-1	-16	x	x
O=C(OC12CCCN(C1)/C(=C/c1ccncc1)C2)c1ccco1 (configuration not stated)	3	x	3	9	x	x
COc1ccccc1[C@H]1C(c2cccc(Cl)c2)=NN(c2ccccc2)[C@@H]1CO	x	-7	x	x	27	x
COC(=O)c1ccccc1NC(=O)c1nc(S(=O)(=O)Cc2ccccc2)ncc1Cl	-5	-2	-5	6	54*	35
Cc1nc(N2CCN(S(=O)(=O)c3ccccc3C#N)CC2)c2c(-c3ccccc3)csc2n1	-2	-14	-7	8	83*	39
CC1(C)CC[C@]2(C(=O)n3ccnc3)CC[C@]3(C)[C@H](C(=O)C=C4[C@@]5(C)C=C(C#N)C(=O)C(C)(C)[C@@H]5CC[C@]43C)[C@@H]2C1	-2	0	4	-28	96*	68*
O=C1CCC[C@H]2C[C@H](NCc3cccc(I)c3)CC[C@]23CCCN13	-5	x	-7	7	x	x
CCOC(=O)c1cc2c(=O)n3ccccc3nc2n(Cc2ccco2)c1=NC(=O)c1ccc(OC)cc1	i	-9	i	-3	64*	47*
COc1ccc(CC(=O)N/N=C/c2cccs2)cc1OC	2	2	10	-1	-5	x
